Structures are written as SMILES. Read-outs that look alike come from different tables or passages of the source.

One assay concerns T1, IKK-alpha.
T1 construct: gene CHUK
The following applies: concentration: 1 μM, replicates: in singlicate; n = 1.

The subject of another assay is T2, IKK-beta.
T2 construct: gene IKBKB
The following applies: concentration: 1 μM, replicates: in singlicate; n = 1.

In the next assay the test system is T3, IKK-epsilon.
T3 construct: gene IKBKE
The following applies: concentration: 1 μM, replicates: in singlicate; n = 1.

For a further assay, the system named is INSRR. The following applies: concentration: 1 μM, replicates: in singlicate; n = 1.
A further assay concerns INSR. The conditions noted are these: concentration: 1 μM, replicates: in singlicate; n = 1.
A further assay has as its system IRAK1. The conditions noted are these: concentration: 1 μM, replicates: in singlicate; n = 1.
A further assay has as its system IRAK3. The conditions noted are these: concentration: 1 μM, replicates: in singlicate; n = 1.
In the next assay the test system is IRAK4. The conditions noted are these: concentration: 1 μM, replicates: in singlicate; n = 1.
The test system of the next assay is ITK. The conditions noted are these: concentration: 1 μM, replicates: in singlicate; n = 1.
For assay [1], the system named is JAK1(JH1domain-catalytic). The following applies: concentration: 1 μM, replicates: in singlicate; n = 1.
The subject of assay [2] is JAK1(JH2domain-pseudokinase). The following applies: concentration: 1 μM, replicates: in singlicate; n = 1.
Assay [3] has as its system JAK2(JH1domain-catalytic). The conditions noted are these: concentration: 1 μM, replicates: in singlicate; n = 1.
Assay [4] has as its system JAK3(JH1domain-catalytic). The following applies: concentration: 1 μM, replicates: in singlicate; n = 1.
The subject of the next assay is T4, JNK1.
T4 construct: gene MAPK8
The following applies: concentration: 1 μM, replicates: in singlicate; n = 1.

The next assay deals with T5, JNK2.
T5 construct: gene MAPK9
The following applies: concentration: 1 μM, replicates: in singlicate; n = 1.

The next assay has as its system T6, JNK3.
T6 construct: gene MAPK10
The following applies: concentration: 1 μM, replicates: in singlicate; n = 1.

The next assay deals with KIT-autoinhibited. The conditions noted are these: concentration: 1 μM, replicates: in singlicate; n = 1.
A further assay concerns KIT. The following applies: concentration: 1 μM, replicates: in singlicate; n = 1.
The test system of another assay is LATS1. The following applies: n = 1.
In the next assay the test system is LATS2. The conditions noted are these: concentration: 1 μM, replicates: in singlicate; n = 1.
The mark [5] stands for this setting: concentration: 1 μM, replicates: in singlicate.
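Also: KINOMEscan kinase panel screen.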

As to `CCn1c(-c2nonc2N)nc2c(C#CC(C)(C)O)ncc(OCCCCN)c21.O=C(O)C(F)(F)F.O=C(O)C(F)(F)F` [GSK507274], the “%Inh” value amounted to 24% with IKK-alpha; 43% in the assay with IKK-beta; 33% in the assay with IKK-epsilon; 0% with INSRR; 0% in the assay with INSR; 26% in the assay on IRAK1. Also, the “%Inh” value in the assay with IRAK3 is 0%; in the assay with IRAK4 it was 20%; with ITK, 15%; in [1], 21%; in assay [2] it was 0%; in [3] it was 60%. Moreover, the “%Inh” value is on record as 0% in assay [4]; 25% in the assay on JNK1; 10% in the assay with JNK2; 11% in the assay with JNK3; 0% in the assay with KIT-autoinhibited; 17% with KIT. Further, the “%Inh” value in the assay with LATS1 (1 µM) is reported as 0%; in the assay with LATS2, 89%.
In the case of `CCc1ccc(-c2ccc3c(c2)-c2c(cnn2C)S(=O)(=O)N3C)cc1`, the “%Inh” value with IKK-alpha was found to be 0%; in the assay with IKK-beta, 7%; with IKK-epsilon, 0%; in the assay with INSRR, 7%; with INSR, 0%; in the assay on IRAK1 it was 0%. Moreover, the “%Inh” value is given as 11% in the assay with IRAK3; 0% in the assay on IRAK4; 2% in the assay with ITK; 0% in assay [1]; 5% in assay [2]; 2% in [3]. In addition, the “%Inh” value in [4] was 5%; in the assay with JNK1, 0%; in the assay with JNK2, 0%; with JNK3, 0%; in the assay with KIT-autoinhibited it was 0%; in the assay with KIT it was 2%. The “%Inh” value in the assay on LATS1 (setting [5]) and with LATS2 was 0% throughout.
`c1ccc(Oc2ccc(Nc3ccnc4cc(-c5ccc(CNCCN6CCOCC6)o5)ccc34)cc2)nc1` [GW567145]: the “%Inh” value stood at 28% with IKK-alpha; 0% in the assay on IKK-beta; 27% with IKK-epsilon; 0% in the assay on INSRR; 11% with INSR; 20% in the assay with IRAK1. Also, the “%Inh” value was 0% with IRAK3; 0% with IRAK4; 0% in the assay with ITK; 5% in [1]; 0% in assay [2]; 7% in assay [3]. In addition, the “%Inh” value in assay [4] was found to be 0%; with JNK1, 18%; with JNK2, 2%; in the assay on JNK3, 0%; with KIT-autoinhibited, 4%; in the assay on KIT, 79%. For the same compound, the “%Inh” value is on record as 8% with LATS1 (setting [5]) and 0% in the assay on LATS2.
As to `Cc1ccc(F)c(C(=O)Nc2cccc(-c3nn4ccccc4c3-c3ccnc(Nc4cccc(F)c4)n3)c2)c1F` [GSK361061], the “%Inh” value in the assay on IKK-alpha was found to be 0%; in the assay on IKK-beta it was 0%; with IKK-epsilon, 22%; in the assay with INSRR, 26%; in the assay on INSR, 25%; in the assay with IRAK1 it was 0%. In addition, the “%Inh” value with IRAK3 was found to be 17%; in the assay on IRAK4, 3%; in the assay with ITK, 43%; in assay [1], 9%; in assay [2], 0%; in assay [3], 8%. Also, the “%Inh” value in assay [4] came to 0%; in the assay on JNK1, 29%; in the assay on JNK2, 38%; in the assay on JNK3 it was 25%; in the assay with KIT-autoinhibited, 2%; in the assay with KIT it was 99.4%. Besides, the “%Inh” value in the assay on LATS1 (setting [5]) came out at 1%; with LATS2, 23%.
Regarding `Cc1cccc(Nc2nc(N[C@H]3CCNC3)ncc2C(N)=O)c1.Cl` [GSK2197149], the “%Inh” value came out at 35% in the assay on IKK-alpha; 12% with IKK-beta; 13% in the assay with IKK-epsilon; 0% in the assay on INSRR; 16% with INSR; 21% in the assay on IRAK1. In addition, the “%Inh” value with IRAK3 came out at 1%; in the assay with IRAK4, 76%; with ITK, 21%; in [1] it was 0%; in assay [2], 88%; in assay [3], 58%. In addition, the “%Inh” value in assay [4] is listed as 3%; with JNK1, 67%; in the assay on JNK2, 29%; in the assay with JNK3, 34%; in the assay on KIT-autoinhibited it was 0%; in the assay with KIT it was 94.9%. Besides, the “%Inh” value with LATS1 (setting [5]) and in the assay with LATS2 was 0% throughout.
On to `CN1CCN(Cc2cccc(-c3ccc4c(Nc5ccc(Oc6ccccc6)cc5)ccnc4c3)c2)CC1` [GW578342], for which the “%Inh” value with IKK-alpha came out at 5%; in the assay on IKK-beta, 0%; in the assay on IKK-epsilon it was 12%; with INSRR, 6%; in the assay on INSR, 0%; in the assay on IRAK1 it was 13%. In addition, the “%Inh” value in the assay with IRAK3 stood at 0%; in the assay with IRAK4, 0%; with ITK it was 9%; in [1] it was 21%; in [2] it was 0%; in assay [3], 0%. Moreover, the “%Inh” value in assay [4] is recorded as 0%; in the assay with JNK1 it was 0%; in the assay on JNK2 it was 0%; in the assay with JNK3, 0%; in the assay on KIT-autoinhibited it was 11%; in the assay with KIT, 93.7%. In addition, the “%Inh” value in the assay on LATS1 (setting [5]) came out at 10%; in the assay with LATS2 it was 0%.
`Cc1ccc(S(=O)(=O)Nc2ccc(Nc3nccc(Nc4cccc5[nH]ncc45)n3)cc2)cc1` [GSK581271]: the “%Inh” value stood at 10% with IKK-alpha; 3% in the assay on IKK-beta; 0% in the assay on IKK-epsilon; 0% with INSRR; 0% in the assay with INSR; 29% in the assay on IRAK1. For the same compound, the “%Inh” value with IRAK3 amounted to 62%; with IRAK4, 43%; in the assay with ITK, 29%; in assay [1], 44%; in [2], 16%; in [3], 68%. For the same compound, the “%Inh” value is recorded as 3% in assay [4]; 44% in the assay on JNK1; 27% in the assay on JNK2; 29% in the assay on JNK3; 0% in the assay with KIT-autoinhibited; 85% with KIT. For the same compound, the “%Inh” value in the assay with LATS1 (setting [5]) and in the assay on LATS2 was 0% in each case.
In the case of `Cc1ccc(C)c(NC(=O)NC2CCN(c3ccnc(Nc4ccc(F)cc4)n3)C2)c1` (stereo not shown) [GSK1379720], the “%Inh” value was found to be 32% in the assay on IKK-alpha; 18% in the assay on IKK-beta; 3% in the assay with IKK-epsilon; 0% in the assay on INSRR; 0% in the assay on INSR; 40% in the assay with IRAK1. For the same compound, the “%Inh” value in the assay on IRAK3 stood at 0%; in the assay with IRAK4, 20%; in the assay with ITK, 5%; in assay [1], 12%; in assay [2], 0%; in assay [3] it was 0%. Besides, the “%Inh” value in assay [4] is recorded as 0%; with JNK1 it was 45%; with JNK2, 10%; with JNK3 it was 0%; with KIT-autoinhibited it was 0%; with KIT, 14%. Moreover, the “%Inh” value with LATS1 (setting [5]) worked out at 12%; in the assay with LATS2, 0%.
